Assay outcomes (PubChem BioAssay)
Most compounds without a hit are left out; they make up all but 2.9% or so of the library.
MEKK2wt PB1 HTS = raises or lowers MEK5 binding to wildtype human MEKK2 PB1 domain. bead flow cytometry, Alexa488-MEK5 binding to MEKK2 WT; actives lie on both sides. binding response (% of control), % at 10 µM. hit rate 1.1% among 290,000. AID 1531; in the data active means binding response below about 67% or above about 130%
Beta2AR agonist = activates human beta-2 adrenergic receptor causing internalization | P07550 | Am2.2-beta2AR cells, FAP receptor internalization, flow cytometry | response, % (no concentration beside the values) | hit rate 0.43% among 340,000 | AID 504454;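 active means response above a set limit, near 3 SD of response in nonfluorescent compounds, cut at about 42% in these data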
Target sequence (P07550 whole entry, looked up): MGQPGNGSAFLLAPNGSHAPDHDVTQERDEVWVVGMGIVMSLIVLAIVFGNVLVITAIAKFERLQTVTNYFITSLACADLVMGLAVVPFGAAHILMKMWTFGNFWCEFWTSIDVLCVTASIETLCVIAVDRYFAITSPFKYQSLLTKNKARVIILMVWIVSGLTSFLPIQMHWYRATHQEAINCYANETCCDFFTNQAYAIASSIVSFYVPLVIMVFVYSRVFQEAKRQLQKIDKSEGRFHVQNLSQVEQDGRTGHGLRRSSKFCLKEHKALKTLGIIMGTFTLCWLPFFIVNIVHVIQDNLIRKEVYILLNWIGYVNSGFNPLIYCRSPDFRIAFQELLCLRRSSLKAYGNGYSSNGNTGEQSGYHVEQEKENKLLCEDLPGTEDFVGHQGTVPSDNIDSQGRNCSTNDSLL
GRK2 inh = human GRK2 inhibition via aptamer displacement; bead flow cytometry, FAM-aptamer displacement from GRK2; inhibition of aptamer binding, % at 10 µM; hit rate 0.59% among 330,000; AID 488847; P25098;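 active means inhibition of aptamer binding above 40%, roughly 3 SD of noise, on plates passing a quality check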;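 further: median bead fluorescence of bound FAM aptamer so fluorescent compounds give negative values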
MEKK2 mut-MEK5 = signal of MEK5 binding to mutant human MEKK2 PB1 domain; bead flow cytometry, Alexa488-MEK5 binding to MEKK2 mutant; percent response, % at 10 µM; hit rate 0.35% among 290,000; AID 1530; in the data active means percent response above about 24%, passing the limit was not always enough
MEKK3 PB1 HTS = raises or lowers MEK5 binding to the human MEKK3 PB1 domain; Q99759; bead-based flow cytometry, Alexa488-MEK5 binding to MEKK3; actives lie on both sides; 0 = blocked by unlabeled MEK5, 100 = vehicle; binding response (% of control), % at 10 µM; hit rate 1.4% among 290,000;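 active means binding response more than 3 SD above or below the average of its plate-row segment, actives on both sides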;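 further: Alexa488 bead fluorescence after subtracting the streptavidin-only scavenger bead signal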
MEKK2wt confirm = raises or lowers MEK5 binding to wildtype human MEKK2, retest; hit rate 2.4% among 5,900; binding response (% of control), % at 10 µM; AID 1892; shares compounds with MEKK3 PB1 HTS; bead flow cytometry, Alexa488-MEK5 binding to MEKK2 WT; actives lie on both sides; in the data active means binding response below about 16% or above about 210%; inactive means in between
MEKK2mut confirm = signal of MEK5 binding to mutant human MEKK2, retest; shares compounds with MEKK3 PB1 HTS; bead flow cytometry, Alexa488-MEK5 binding to MEKK2 mutant; percent response, % at 10 µM; hit rate 2% among 5,900; in the data active means percent response mostly above about 71%, no sharp cut-off; inactive means mostly below about 38%;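 further: higher means compound restores mutant binding toward wildtype level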
MEKK3-MEK5 inh = confirmation of inhibitors of MEK5 binding to human MEKK3; hit rate 1.8% among 5,900; binding response (% of control), % at 10 µM; shares compounds with MEKK3 PB1 HTS; bead flow cytometry, Alexa488-MEK5 binding to MEKK3; hits give low values;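 active means binding response below 72% of control, or above a set upper limit, though filed actives all read lower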;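 further: 100% = DMSO only wells and 0% = binding blocked by excess unlabeled MEK5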
An asterisk follows results filed as active; . = no result given; ! = not confirmed by another sample; [ ] = remark or other dose.

SMILES	MEKK2wt PB1 HTS	Beta2AR agonist	GRK2 inh	MEKK2 mut-MEK5	MEKK3 PB1 HTS	MEKK2wt confirm	MEKK2mut confirm	MEKK3-MEK5 inh
Cc1cc(C)cc(N2CC(C(=O)OCC(=O)Nc3cc(C)on3)CC2=O)c1 (configuration not stated)	104.0	0.9	5.0	0.0	104.0	.	.	.
CCCCN(C)CC(O)Cn1cc(/C=C/C(=O)c2ccc(C)cc2)c2ccccc21 (configuration not stated)	186.0*	19.6	0.0	54.0*	107.0	189.0	55.0	107.0
CCc1ccc(NS(=O)(=O)c2cccs2)cc1	88.0	-0.7	0.0	39.0*	114.0	96.0	-7.0	99.0
COc1cccc2c(N/N=C/c3ccccc3)cc(C)nc12	102.0	-4.4	1.0	-3.0	100.0	.	.	.
COc1cccc2[nH]c3c(N4CCc5ccccc5C4)ncnc3c12	147.0*	.	2.0	26.0	103.0	152.0	26.0	108.0
Cc1cccc(C(=O)NC(C(=O)Nc2cccc(S(=O)(=O)N3CCCC3)c2)C(C)C)c1 (configuration not stated)	.	8.1	0.0	.	.	.	.	.
CS(=O)(=O)N(Cc1ccccc1)c1ccc(C(=O)Nc2ccccc2Sc2ccccc2)cc1	92.0	-7.0	4.0	-7.0	94.0	.	.	.
O=C(COC(=O)c1ccccc1SCC(=O)NC1CCS(=O)(=O)C1)NC1CCS(=O)(=O)C1 (configuration not stated)	1.0*[inhibitor]	-3.9	0.0	-60.0	2.0*[inhibitor]	91.0	-9.0	86.0
O=C(COC(=O)CC(c1ccccc1)c1ccccc1)NCc1ccccc1	100.0	-2.2	5.0	-2.0	101.0	.	.	.
O=C(NCc1nc(-c2ccc(C(F)(F)F)cc2)no1)Nc1ccc(F)cc1F	117.0	-3.9	0.0	29.0	131.0*	95.0	-9.0	99.0
CCOC(=O)C(NC(=O)Nc1ncccn1)(Oc1ccccc1)C(F)(F)F (configuration not stated)	100.0	8.7	3.0	1.0	101.0	.	.	.
N#C/C(=C\c1cccs1)C(=O)NCc1ccco1	98.0	9.3	0.0	0.0	96.0	.	.	.
Cc1cc(C(=O)CSc2nc3ccccc3c(=O)[nH]2)c(C)n1CC1CCCO1 (configuration not stated)	91.0	0.4	1.0	-7.0	99.0	.	.	.
CSc1ccccc1NC(=O)CN(C)CC(=O)NCc1ccccc1	100.0	-4.7	3.0	0.0	102.0	.	.	.
COc1ccc(CNC(=O)C[C@H]2C[C@H](C(=O)N3CCCCC3)[C@@]3(CCc4ccccc4)c4[nH]c5ccc(Cl)cc5c4CCN3C2=O)cc1OC	.	7.0	1.0	.	.	.	.	.
COCc1[nH][nH]c(=O)c1/C=N/N1CCOCC1	56.0	-2.1	3.0	-17.0	40.0*[inhibitor]	104.0	5.0	107.0
Cc1ccc(S(=O)(=O)NCc2ccc(C(=O)NCCCN3CCC(Cc4ccccc4)CC3)cc2)cc1	161.0*	1.4	0.0	40.0	106.0	173.0	29.0	105.0
O=C(Cc1ccccc1)Nc1ccc(S(=O)(=O)N2CCOCC2)cc1	98.0	4.4	0.0	2.0	100.0	.	.	.
CCC(=O)Nc1ccc(F)c(Cl)c1	107.0	-3.6	0.0	10.0	107.0	.	.	.
Oc1ccc(O)c(-c2cnns2)c1	105.0	-4.2	4.0	0.0	132.0*	111.0	6.0	107.0
NS(=O)(=O)c1ccc(Nc2ccc3nonc3c2[N+](=O)[O-])cc1	110.0	-11.2	0.0	2.0	133.0*	98.0	-4.0	100.0
CCOC(=O)c1c(-c2ccc(C)c(C)c2)csc1NC(=O)C1CC=CCC1C(=O)O (configuration not stated)	.	-19.5	0.0	.	.	.	.	.
COc1ccccc1CNC(=O)C(=O)NCC1OCCN1S(=O)(=O)c1ccc(Br)cc1 (configuration not stated)	100.0	3.4	4.0	0.0	100.0	.	.	.
CC1CCC(NC(=O)c2cccc(S(=O)(=O)N3CCN(c4ccccc4)CC3)c2)CC1 (configuration not stated)	.	-2.5	3.0	.	.	.	.	.
CN(C)CCSc1nc(-c2ccccc2)nc2c1CCC2	111.0	-2.5	0.0	1.0	138.0*	107.0	2.0	103.0
SMILES	MEKK2wt PB1 HTS	Beta2AR agonist	GRK2 inh	MEKK2 mut-MEK5	MEKK3 PB1 HTS	MEKK2wt confirm	MEKK2mut confirm	MEKK3-MEK5 inh
CCc1sc(C(=O)Nc2ccc3c(c2)OCCO3)cc1Br	108.0	8.8	2.0	4.0	103.0	.	.	.
COc1cc(/C=C2\C(=O)ON=C2c2ccccc2)cc(Cl)c1O	93.0	-91.8	2.0	0.0	103.0	.	.	.
Cc1c(CCOC(=O)C23CC4(C)CC(C)(CC(C)(C4)C2)C3)sc[n+]1CC(=O)c1ccccc1	158.0*	5.7	0.0	23.0	98.0	154.0	17.0	106.0
O=C(NC1(C(F)(F)F)NC(=O)N(c2ccc(F)cc2)C1=O)c1cccs1 (configuration not stated)	111.0	0.7	0.0	0.0	158.0*	106.0	-2.0	102.0
COc1ccc2c(C)c(C)c(=O)oc2c1OC	0.0*[inhibitor]	-1.1	1.0	-26.0	2.0*[inhibitor]	104.0	-1.0	101.0
COc1cc(OC)c(OC)cc1CCC(C)NCCC(c1ccccc1)c1ccccc1 (configuration not stated)	166.0*	27.6	6.0	18.0	111.0	120.0	6.0	99.0
NC(=O)NCc1cccs1	55.0	-1.1	0.0	-16.0	52.0	.	.	.
CN(C)c1ccc(/C=C/c2ccc3c4ccccc4ccc3[n+]2-c2ccccc2)cc1	41.0*	17.1	.	-33.0	18.0*[inhibitor]	138.0	56.0	81.0
CCCS(=O)(=O)c1nc(S(=O)(=O)c2ccc(C)cc2)c(N2CCN(CCO)CC2)s1	99.0	-1.3	0.0	2.0	101.0	.	.	.
CC(=O)N(C)c1ccc(NC(=O)N2CCOCC2)cc1	98.0	-1.3	1.0	8.0	99.0	.	.	.
CCOc1ccc(NC(=O)CNc2cccc(S(=O)(=O)N3CCCCCC3)c2)cc1OCC	.	-0.7	0.0	.	.	.	.	.
CN(CC(=O)Nc1ccc(N2CCOCC2)cc1)CC(=O)Nc1ccc(C(F)(F)F)cc1	88.0	-3.5	6.0	-11.0	96.0	.	.	.
Cc1cc(N2CCN(C)CC2)nc2ccc(NC(=S)NCc3cccs3)cc12	141.0*	17.5	0.0	21.0	110.0	124.0	15.0	104.0
N/C(=N\OC(=O)/C=C/c1ccccc1)c1cccnc1	100.0	-0.1	0.0	0.0	108.0	.	.	.
CCN(CC)C(=O)C(=O)Nc1ccc(F)c(Cl)c1	88.0	-0.7	0.0	-7.0	75.0*[inhibitor]	103.0	-1.0	102.0
CCOC(=O)Cn1cc(C(=O)C2CC2)c2ccccc21	2.0*[inhibitor]	3.2	0.0	-16.0	2.0*[inhibitor]	106.0	2.0	101.0
